ELG1 DNA repair – qHTS screen for small molecules that inhibit ELG1-dependent DNA repair in human embryonic kidney (HEK293T) cells expressing luciferase-tagged ELG1. HEK293T ELG1-luciferase reporter, luminescence, 16 h; DNA damage induced by 5-fluorouridine. Potency, µM (series often up to 46.1 µM), hits mostly inhibitors. 330,000 tested, 2.3% active; note: nearly all actives have a fitted effect of over 55% in size
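Luminescence from the luciferase reporter, measured 30 min after ONE-Glo reagent at room temperature, was the read-out. Beforehand, 2,000 cells per well were exposed for 16 hr at 37 °C to 5-fluorouridine together with compound or vehicle.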
TDP1 cell noCPT – qHTS for Inhibitors of human tyrosyl-DNA phosphodiesterase 1 (TDP1): qHTS in cells in absence of CPT. DT40 Tdp1-/- hTDP1 cells, no CPT, ATP luminescence, 48 h. Potency, µM (highest dose often 46.2 µM), most hits filed as inhibitors. 420,000 tested, 15% active. AID 686978, 2013; note: nearly all actives have a fitted effect of over 55% in size
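DT40 Tdp1-/-;hTDP1 cells, no CPT (DMSO vehicle only), 400 cells/well; compounds pin-transferred; ≥48 hr, 37 °C; CellTiter-Glo 30 min RT dark, luminescence read.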
VP16 counter – VP16 counterscreen qHTS for inhibitors of ROR gamma transcriptional activity; Drosophila S2 Gal4-VP16 UAS-luciferase, luminescence, 20 h; Potency, µM (titrated, usually from 53.6 µM), actives largely listed as inhibitors; 310,000 tested, 3.5% active;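 note: Gal4-VP16 expression switched on by copper sulfate through the metallothionein promoter; nearly all actives have a fitted effect of over 50% in size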
ALOX12 inh – Primary qHTS assay for inhibitors of human arachidonate 12S-lipoxygenase (ALOX12): Round 2; 580,000 tested, 1.1% active; AID 1671190, 2021; Polyunsaturated fatty acid lipoxygenase ALOX12 (Homo sapiens), P18054; Potency, µM (highest dose often 108 µM), usual class: inhibitors; purified 12hLO, xylenol orange hydroperoxide absorbance
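Purified human 12hLO at 150 nM in 25 mM Hepes, 0.01% Triton X-100, pH 7.0, preincubated 15 min at room temperature with compound. Reaction started with 40 uM arachidonic acid, 30 min at room temperature. Hydroperoxide measured by Fe-xylenol orange, 573/405 nm absorbance ratio.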
RORgamma inh – qHTS for inhibitors of ROR gamma transcriptional activity | Nuclear receptor ROR-gamma (Mus musculus), P51450 | Drosophila S2 Gal4-RORgamma UAS-luciferase reporter, 20 h | Potency, µM (doses to about 53.6 µM), most hits filed as inhibitors | 310,000 tested, 5.4% active | AID 2551, 2010; note: nearly all actives have a fitted effect of over 60% in size
Target sequence (P51450 whole entry, looked up, the tested form may be a part): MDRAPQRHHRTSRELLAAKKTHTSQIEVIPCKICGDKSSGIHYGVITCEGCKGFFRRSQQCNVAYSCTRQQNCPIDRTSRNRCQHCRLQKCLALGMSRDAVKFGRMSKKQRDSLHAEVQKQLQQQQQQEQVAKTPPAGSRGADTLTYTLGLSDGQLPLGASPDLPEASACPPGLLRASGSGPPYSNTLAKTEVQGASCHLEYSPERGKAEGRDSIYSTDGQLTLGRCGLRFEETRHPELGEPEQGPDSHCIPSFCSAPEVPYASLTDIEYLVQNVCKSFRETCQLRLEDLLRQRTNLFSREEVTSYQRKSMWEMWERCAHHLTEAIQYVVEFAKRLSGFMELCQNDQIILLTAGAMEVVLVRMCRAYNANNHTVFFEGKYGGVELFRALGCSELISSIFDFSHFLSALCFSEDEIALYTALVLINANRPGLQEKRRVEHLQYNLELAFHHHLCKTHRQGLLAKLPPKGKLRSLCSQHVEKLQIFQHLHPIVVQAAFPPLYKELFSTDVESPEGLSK
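Luciferase reporter read in Schneider cells carrying Gal4-RORγ (mouse) and UAS-Photinus luciferase; cells given compound 1 h before 700 uM copper sulfate induction, then incubated 20 h at ambient temperature.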
DT40 TDP1 CPT – qHTS for Inhibitors of human tyrosyl-DNA phosphodiesterase 1 (TDP1): qHTS in cells in presence of CPT; AID 686979, 2013; Potency, µM (series often up to 46.2 µM), usual class: inhibitors; 420,000 tested, 12% active; chicken DT40 Tdp1-/-;hTDP1 cells + 20 nM CPT, ATP luminescence, 48 h; note: nearly all actives have a fitted effect of over 55% in size
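Chicken DT40 Tdp1-/- cells complemented with human TDP1, 400 cells/well, exposed to compounds plus 20 nM camptothecin for at least 48 h at 37 C; viability read as ATP content by CellTiter-Glo luminescence.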
Numbers stand for hits; – = inactive; ? = inconclusive; · = no result shown; [ ] = remark or other dose. This is a sample that favours compounds with a hit; in the whole collection about 15% have one here. Calls come from the whole dose curve; as a rule, active = well fitted curve in the direction sought with a large enough effect; inconclusive = small, poorly fitted or top-dose-only effect, or another doubt; inactive = no such curve, though single readings can be large; an effect the other way counts as inactive or inconclusive.

SMILES	ELG1 DNA repair	TDP1 cell noCPT	VP16 counter	ALOX12 inh	RORgamma inh	DT40 TDP1 CPT
COCCNC(=O)COC(=O)c1cc(-c2ccc(F)cc2)nc2ccccc12	·	·	·	–	·	·
CCOc1cc(N2CCOCC2)c(OCC)cc1NC(=O)Cc1ccccc1OC	?	18.4µM	22.4µM	–	–	16.4µM
COC(=O)C1Cc2c([nH]c3ccccc23)C2(CCN(Cc3ccccc3)CC2)N1 (centres undefined)	–	21µM	–	?	–	?
O=C(CN1C2=NCCN2c2ccccc21)c1ccc(Br)cc1	–	?	–	–	–	?
O=C(CNC(=O)c1cccs1)c1ccc(Cl)cc1	?	–	–	?	–	–
CC(C)OC(=O)c1cccc(NC(=O)c2ccccc2)c1	?	13µM	–	–	?	13µM
O=C(N[C@@H](Cc1ccccc1)C(=O)OCc1ccccc1)c1nc[nH]c1C(=O)N1CCc2ccccc2C1	–	?	?	–	12.6µM	?
CCOc1cc(CN2CCC(C)(c3noc(C4CCOCC4)n3)CC2)ccc1O	·	·	·	–	·	·
Fc1ccccc1NC(=S)NNc1ncc(C(F)(F)F)cc1Cl	?	23µM	16µM	–	?	?
CCOc1ccccc1C1NC(=O)N(CC(=O)Nc2c(C)cccc2CC)C2=C1C(=O)OC2 (centres undefined)	·	·	·	–	·	·
O=C(C1c2ccccc2C(=O)N(Cc2ccccc2)C12CCCC2)N1CCCC1 (centres undefined)	·	·	·	–	·	·
COc1ccc(F)c(CN2CCC3(CCC(CNC(=O)c4cc(C)nn4C)O3)CC2)c1 (centres undefined)	·	15µM	·	–	·	?
O=C(NCCc1ccccc1)c1ccc(Cn2c(SCc3ccccc3)nc3cccnc32)cc1	·	?	·	–	·	?
COc1cc(=O)n2c(c1C(=O)Nc1cc(C)ccc1F)CCCC2	·	·	·	–	·	·
CCOC(=O)C1=C[C@@H](c2ccccc2)N(S(=O)(=O)c2ccc(C)cc2)[C@H]1c1ccc(F)cc1	·	?	·	–	·	?
COCCNS(=O)(=O)c1cc(C(=O)O)cc(-c2cccc(C(C)N(C)C)c2)c1 (centres undefined)	·	·	·	–	·	·
CCCCCc1ccnc(CC(=O)c2ccc(OC)cc2)c1	·	8.2µM	·	?	·	8.2µM
COc1cccc(/C=C(/CC(=O)O)c2nc3ccccc3o2)c1	·	·	·	–	·	·
COc1ccc(C2=Nc3ccc(C)cc3NC(c3ccc(Cl)cc3)=N2)cc1	·	?	·	–	·	?
N#CCCn1nc(-c2ccc(F)cc2)c2ccccc2c1=O	·	·	·	–	·	·
Cc1cc(C)c(NC(=O)CN2C(=O)C3(SCC(=O)N3c3ccc(F)cc3)c3ccccc32)c(C)c1 (centres undefined)	·	?	·	–	·	?
COc1cc(NC(=O)COc2cccc3c2OC(C)(C)C3)cc(OC)c1OC	12.6µM	8.2µM	·	–	·	13µM
COC(=O)c1ccccc1NC(=O)C1CCCN(S(=O)(=O)c2ccc(OC)cc2)C1 (centres undefined)	?	12µM	–[0.365 µM]	–	–	18µM
COc1cc(CNC(=O)c2cccc(COc3ccc(Cl)cc3)c2)cc(OC)c1	?	16.4µM	–	–	?	?
CCCN1CCC(=O)N(C(CSc2ccc(OC)cc2)c2ccccc2)CC1 (centres undefined)	·	·	–	·	–	·
SMILES	ELG1 DNA repair	TDP1 cell noCPT	VP16 counter	ALOX12 inh	RORgamma inh	DT40 TDP1 CPT
COc1cccc(CNC(=S)Nc2cc(OC)ccc2OC)c1	–	–	?	?	12.6µM	–
COc1ccc(CCNC(=O)c2cc3c(-c4ccc(OC)c(OC)c4)nn(C)c3s2)cc1OC	·	2.9µM	·	–	·	2.6µM
O=[N+]([O-])c1ccc(N=Nc2c(Cl)cc(O)cc2Cl)cc1	?	4.61µM	5.01µM	?	?	4.11µM
CC(C)c1ccc(S(=O)(=O)N2CCN(C(C)C(=O)Nc3ccccc3-c3ccccc3)CC2)cc1 (centres undefined)	–	?	–	–	–	18µM
C=C(C)[C@@H]1CCC2(C(=O)O)CC[C@]3(C)[C@H](CC[C@@H]4[C@@]5(C)CCC(=O)C(C)(C)[C@@H]5CC[C@]43C)[C@@H]12 (some centres undefined)	–	3.66µM	–	–	–	2.91µM
COc1cccc([S+](=O)([O-])N2CC3ON=C(C(=O)O)C3C2)c1 (centres undefined)	·	·	·	–[6.33 µM]	·	·
CCOCCCNC(=O)c1cc(Sc2cccc(Cl)c2)nc2ccccc12	·	14.6µM	·	?	·	?
CCCCc1nnc2sc(-c3ccc(OC)c(OC)c3)nn12	·	·	·	–	·	·
CCOc1ccc(NC(=O)c2cn(-c3ccc(OCC)cc3)c(=O)c3cc(OC)c(OC)cc23)cc1	?	–	–	–	–	–
O=C(NC1CCc2ccccc21)c1cc(Br)ccc1Cl (centres undefined)	·	·	·	–	·	·
COc1ccc(Cc2nc3ccc(C(=O)N4CCCC4)cc3o2)cc1OC	?	21µM	?	–	?	?
CCCCNc1c(-c2ccc(SC3CCCCC3)cc2)nc2cnccn12	?	?	·	?	·	15µM
CCc1cccc(-n2nnc(-c3nsc(NC(=O)c4cccc(F)c4)n3)c2C)c1	·	·	·	–	·	·
Cc1cc(N2CCCCC2)nc2ccc(NC(=O)/C=C/c3ccc(OCCC(C)C)cc3)cc12	·	18µM	·	–	·	–
COc1ccc(NC(=O)CN(C)S(=O)(=O)c2ccc3[nH]c4c(c3c2)CCCC4)cc1Cl	·	?	·	?	·	23µM
O=C(NCc1ccccc1)C(C1CC1)n1c(Cc2cc(F)cc(F)c2)nc2ccccc21 (centres undefined)	·	18.4µM	·	–	·	?
COc1ccc(OCCSc2ccc(S(=O)(=O)N3CCCC3)cn2)cc1	–	?	·	–	·	?
O=C(O)c1ccc(Nc2nc3c(s2)CCCC3)cc1	?	–	3.5µM	–	1.3µM	–
Cc1cccc[n+]1Cc1ccccc1	·	·	·	16µM	·	·
CSc1nc(N)c(C#N)c(-c2ccc(Cl)cc2)c1C#N	–	16µM	–	–	?	–
Cc1ccc(-n2c(C)nc3c(cnn3-c3ccc(C)c(C)c3)c2=O)cc1C	–	16µM	–	?	?	18µM

Compound activity deposited in PubChem BioAssay by National Center for Advancing Translational Sciences (NCATS).
